RTF Ca sens inh – cardiac RTF calcium sensitivity inhibitors, primary screen, biochemical, IANBD-TnC fluorescence, EC70 calcium; 340,000 tested, 0.12% active; Troponin I, cardiac muscle (Homo sapiens) + Troponin T, cardiac muscle (Homo sapiens) + …; IANBD-labeled cardiac RTF, Ca2+ fluorescence; inhibition, % at 7.15 µM;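 active = inhibition above the mean inhibition of all tested compounds plus 3 SD, cut at about 17% in these data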;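 note: assay run at fixed EC70 calcium of 1.6 mM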
C-LANA FP – inhibitors of KSHV C-LANA binding to DNA, primary screen, biochemical, fluorescence polarization, FAM-LBS DNA, MBP-C-LANA, single point; Kaposi's sarcoma herpesvirus LANA C-terminal domain (residues 932-1162) DNA binding; inhibition, % at 9 µM; 340,000 tested, 0.078% active; AID 504423, 2011;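 active = highest replicate inhibition at or above 60% at 9 µM, even if other replicates fall short; inactive = all replicates below 60% inhibition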;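 note: 0% = neutral control wells and 100% = 4 µM acridine orange control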
Keap1 Nrf2 FP – Keap1-Nrf2 protein-protein interaction inhibitors, primary screen, biochemical, fluorescence polarization, single point | Kelch-like ECH-associated protein 1 (Homo sapiens), Q14145 | Keap1 Kelch-Nrf2 peptide fluorescence polarization, 1536-well | inhibition, % at 9.4 µM | 340,000 tested, 0.15% active | AID 504523, 2011; in the data active = inhibition above about 12%; inconclusive = no clear call, values can overlap the other calls; inactive = below about 7.3%;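 note: human Keap1 Kelch domain with fluorescein labeled Nrf2 9mer peptide probe; 0% = neutral control wells and 100% = peptide positive control; higher means more block of Keap1 binding to Nrf2 peptide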
E coli Lon inh – inhibitors of E. coli Lon protease, primary screen, biochemical, fluorescence polarization; purified E. coli Lon protease; inhibition, % at 7.94 µM; 360,000 tested, 0.42% active; AID 602123, 2011; in the data active = inhibition above about 13%, passing the limit was not always enough;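 note: 0% = enzyme with probe and DMSO and 100% = no enzyme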
Target sequence (P0A9M0 whole entry, looked up): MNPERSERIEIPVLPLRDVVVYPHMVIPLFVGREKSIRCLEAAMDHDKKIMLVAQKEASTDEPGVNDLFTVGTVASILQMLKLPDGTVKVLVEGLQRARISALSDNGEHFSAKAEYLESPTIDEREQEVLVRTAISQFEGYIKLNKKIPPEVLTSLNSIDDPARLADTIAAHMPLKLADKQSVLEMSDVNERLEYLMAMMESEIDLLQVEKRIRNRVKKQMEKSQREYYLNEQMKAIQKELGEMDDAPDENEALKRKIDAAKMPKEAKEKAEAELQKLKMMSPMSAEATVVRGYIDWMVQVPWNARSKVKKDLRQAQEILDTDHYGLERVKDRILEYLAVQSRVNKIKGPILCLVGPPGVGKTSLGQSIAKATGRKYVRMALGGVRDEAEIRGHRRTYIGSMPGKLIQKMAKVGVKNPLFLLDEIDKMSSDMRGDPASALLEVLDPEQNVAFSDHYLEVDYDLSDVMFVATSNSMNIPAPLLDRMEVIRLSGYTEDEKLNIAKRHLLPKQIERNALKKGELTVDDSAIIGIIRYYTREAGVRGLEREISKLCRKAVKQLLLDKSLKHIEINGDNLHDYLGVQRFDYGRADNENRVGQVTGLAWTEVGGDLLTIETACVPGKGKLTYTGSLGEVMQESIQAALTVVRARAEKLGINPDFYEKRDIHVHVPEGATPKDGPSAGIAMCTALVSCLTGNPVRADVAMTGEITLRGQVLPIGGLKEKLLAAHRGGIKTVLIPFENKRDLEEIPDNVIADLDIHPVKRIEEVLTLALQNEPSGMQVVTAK
RTF Ca sens act – cardiac RTF calcium sensitivity activators, primary screen, biochemical, IANBD-TnC fluorescence, EC20 calcium; 340,000 tested, 0.24% active; IANBD-labeled TnC RTF fluorescence at EC20 calcium; 0% EC20 calcium, 100% full calcium; activation, % at 7.2 µM;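 active = activation above the mean over all tested compounds plus 3 SD, cut at about 30% in these data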;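 note: rise in fluorescence read as greater calcium sensitivity of cardiac thin filaments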
The depositor's hits bear a star; i = inactive; ? = inconclusive; nt = no result shown. This is a sample that favours compounds with a hit; in the whole collection about 0.74% have one here.

SMILES | RTF Ca sens inh | C-LANA FP | Keap1 Nrf2 FP | E coli Lon inh | RTF Ca sens act
CCc1ccc(Nc2n[n+](-c3ccccc3)c(-c3ccc(N(CC)CC)cc3)s2)cc1 | -61 | 3 | -18 | -401 | 33*
COc1ccc(C(=O)NCc2ccc3c(c2)cc(C)n3C)cc1 | -6 | 0 | 2 | 15* | 7
COC(=O)[C@H](C)NC(=O)c1cc2c(cn1)[nH]c1ccccc12 | -1 | 1 | 3 | -5 | 32*
Cc1ccc(C)c2nc3sc(C(=O)N4CCOCC4)c(N)c3cc12 | -12 | 0 | -5 | -21 | 5
Cc1ccc(C2C=C(c3ccccc3)Nc3ncnn32)cc1 (configuration not stated) | -15 | 5 | -1 | 9 | 0
CN(C)c1ccc(/C=C/c2nc3ccccc3c(=O)n2-c2ccc(C(=O)O)cc2)cc1 | -498 | -1 | -274 | i | 538*
O=C1c2ccccc2C(c2nnnn2Cc2ccccc2)N1C1CC1 (configuration not stated) | nt | nt | nt | -1 | nt
O=C1/C(=C\c2c(NCCOCCO)nc3ccccn3c2=O)SC(=S)N1Cc1ccco1 | -59 | 0 | 0 | -292 | 40*
CN(C)c1ccc(-c2csc(C(O)c3ccc(F)c(F)c3)n2)cc1 (configuration not stated) | nt | nt | nt | 3 | nt
Cc1ccc(N=C2NC(=O)/C(=C/c3cn(C)c4ccccc34)S2)cc1C | -44 | 1 | -6 | i | 69*
OC(c1ccc(F)cc1)c1nc(-c2ccc(F)c(Cl)c2)cs1 (configuration not stated) | nt | nt | nt | -2 | nt
CSc1ccc(/C=C2\C(=N)N3N=C(CC(=O)N4CCOCC4)SC3=NC2=O)cc1 | -8 | 5 | -3 | -16 | 1
CCN(CC)c1ccc(/C=c2\sc3nc4ccccc4n3c2=O)c(O)c1 | -81 | 2 | -8 | -94 | 53*
CCOC(=O)[C@]12CCCC=C1N(Cc1cccc3ccccc13)C(=O)[C@H](CC(=O)NCCc1ccccc1OC)C2 | nt | nt | nt | -6 | nt
O=C1NC(=S)S/C1=C\c1ccc(SCc2ccccc2)o1 | -9 | 23 | 1 | -23 | -5
COc1cccc(C(O)c2ncc(-c3cccc4ccccc34)[nH]2)c1 (configuration not stated) | nt | nt | nt | -3 | nt
Cc1ccc(S(=O)(=O)N=N/C=C2\C=CC=CN2O)cc1 | nt | nt | nt | -3 | nt
CC(C)C[C@H]1CN([C@@H](Cc2ccc(O)cc2)CN2CCC[C@H]2CN2C(=O)C(=O)NC[C@@H]2Cc2ccccc2)C(=O)C(=O)N1CC1CCCCCC1 | nt | nt | nt | 9 | nt
COc1ccc(C)cc1NC(=O)CC1COc2ccccc2O1 (configuration not stated) | -14 | -1 | -1 | 4 | 67*
N#C/C(=C\c1ccc(N2CCOCC2)o1)c1nc2ccccc2[nH]1 | -228 | -31 | -188 | -26 | 259*
O=C(N/N=C/c1sc2ccccc2c1O)c1cccc2ccccc12 | -11 | -2 | -18 | -237 | 8
CC1(Cc2ccccc2OC(F)(F)F)C(=O)Nc2c(Cl)ccc(Cl)c21 (configuration not stated) | nt | nt | nt | -7 | nt
N#C/C(=C\c1coc2ccccc2c1=O)C(N)=S | -11 | 0 | -4 | -11 | 3
NC(=O)c1c(NC(=O)C2COc3ccccc3O2)sc2c1CCN(Cc1ccccc1)C2 (configuration not stated) | -77 | 23 | -2 | -306 | 38*
COc1cccc(CNC(=O)[C@@H]2CCCN2C(=O)[C@H]2CCCCN2C(=O)c2cccc(OC)c2)c1 | nt | nt | nt | 3 | nt
SMILES | RTF Ca sens inh | C-LANA FP | Keap1 Nrf2 FP | E coli Lon inh | RTF Ca sens act
Cn1c(-c2ccc(C=O)s2)nc2c3ccccc3c3ccccc3c21 | -14 | 16 | -3 | -27 | 81*
CCOC(=O)c1ccc(S(=O)(=O)N2CCC(C(=O)NCC3COc4ccccc4O3)CC2)cc1 (configuration not stated) | nt | nt | nt | 4 | nt
CCOC(=O)/C(C#N)=C\C=C1C=CN(C)C=C1 | -76 | -43 | -143 | i | 59*
CCN(CC(=O)Nc1ccccc1C(F)(F)F)C(=O)c1ccc(-n2nc(C)c(CCC(=O)OC)c2C)cc1 | -74 | 0 | 1 | 6 | 62*
COc1cc(/C=C(\C#N)c2nc3ccccc3[nH]2)cc(OC)c1O | -46 | -40 | -52 | i | 32*
Cc1cccnc1C(NC(=O)C1CCN(Cc2ccc3ccccc3n2)CC1)c1ccc(Cl)cc1 (configuration not stated) | nt | nt | nt | -25 | nt
CN1/C(=C\C=C2/SC(=S)N(CC(=O)O)C2=O)C(C)(C)c2ccccc21 | i | -95 | -400 | -313 | 773*
OC[C@H]1O[C@@H](c2nc(-c3ccc(Br)cc3)no2)C[C@@H]1O | nt | nt | nt | -5 | nt
COc1ccccc1/C=C/C=C1\Oc2c(ccc(O)c2CN2CCN(CCO)CC2)C1=O | -222 | -1 | -148 | -157 | 239*
COC(=O)CN1C(=O)S/C(=C/c2ccc(N3CCCCC3)o2)C1=O | -291 | -44 | -132 | -442 | 322*
CCN(CC)c1ccc(/C=C2\C(=O)c3ccc(C(=O)O)cc3C2=O)cc1 | -98 | -45 | -189 | i | 74*
O=C(NCCCCc1ccccc1)C1CCCC1 | 1 | 101* | -3 | 1 | -4
O=C1CC(=O)N(Cc2ccco2)C(=S)N1 | -8 | 71* | 3 | -159 | -2
COc1ccc2nc(Cl)c(C=O)c(N3CCOCC3)c2c1 | nt | nt | nt | -19 | nt
COc1ccc(C2C(C#N)=C(N)OC3=C2C(=O)CC(C)(C)C3)c([N+](=O)[O-])c1OC (configuration not stated) | -10 | -1 | -3 | -5 | 13
CCOC(=O)c1ccc2nc(C)c(CCC(C)=O)c(Cl)c2c1 | 3 | 0 | -6 | 20* | -8
CC1(C(=O)NS(=O)(=O)c2ccc(F)cc2F)CCN1C(=O)CC(c1ccccc1)c1ccccc1 (configuration not stated) | nt | nt | nt | 10 | nt
CCOC(=O)CN1C=C(c2ccc3ccccc3n2)C(C[N+](=O)[O-])c2ccccc21 (configuration not stated) | -61 | 9 | 6 | 115* | 36*
COc1ccc(CC(N)c2csc(NC(=O)C(c3ccccc3)c3ccccc3)n2)cc1 (configuration not stated) | nt | nt | nt | 0 | nt
COc1ccc(OC)c(C(C)NC(=O)C23CC4CC(CC(C4)C2)C3)c1 (configuration not stated) | -2 | 109* | 0 | -5 | -7
Nc1ccc2nc(CCc3ccccc3)[nH]c2c1 | -2 | -1 | -3 | 0 | 0
CCC(CO)[n+]1c(C)cc(/C=C2\Sc3ccccc3N2Cc2ccccc2)cc1C (configuration not stated) | -23 | -22 | -22 | -50 | 40*
COc1ccc(NC(=O)c2cc(C3CCCCN3S(=O)(=O)c3cn(C)cn3)on2)c(C)c1 (configuration not stated) | nt | nt | nt | 0 | nt
CC[n+]1c(/C=C/C=C/N(C(C)=O)c2ccccc2)sc2ccccc21 | -431 | -21 | -341 | -385 | 421*
Cc1nnsc1C(=O)N1CCCC(N2CCN(c3ccc(F)cc3)CC2)C1 (configuration not stated) | -3 | -1 | -1 | 4 | -5
O=C(N/N=C/c1ccc(O)c(O)c1O)/C(=C/c1ccc([N+](=O)[O-])cc1)NC(=O)c1ccccc1 | 3 | 0 | -5 | 27* | -8
Cn1cc(/C=C2\SC(=S)N(NC(=O)c3ccccc3)C2=O)c2ccccc21 | -62 | 0 | -4 | -92 | 70*

Screening data as filed in PubChem BioAssay.
